This is one part of a sample in which hits are shown more often than they occur.
G9a block – inhibitors of human histone lysine methyltransferase G9a | Q96KQ7 | G9a H3K9 monomethylation, AlphaScreen, 2 h | Potency, µM (top dose mostly 102 µM), for the others: top-dose activity, negative = inhibition, hits mostly inhibitors | 350,000 compounds, 8.8% hits | AID 504332; note: % is set by controls: 0 for no effect and ±100 for the full control effect; nearly all actives have a fitted effect of over 75% in size
Target sequence (Q96KQ7 913-1193 limits assumed): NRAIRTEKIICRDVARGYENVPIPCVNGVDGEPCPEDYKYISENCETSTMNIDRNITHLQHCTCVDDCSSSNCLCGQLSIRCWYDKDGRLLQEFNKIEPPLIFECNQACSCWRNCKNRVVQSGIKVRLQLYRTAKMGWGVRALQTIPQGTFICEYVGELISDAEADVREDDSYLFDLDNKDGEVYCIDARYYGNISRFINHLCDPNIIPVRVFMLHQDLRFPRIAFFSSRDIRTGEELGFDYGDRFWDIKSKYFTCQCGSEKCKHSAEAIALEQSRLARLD
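AlphaScreen detection with an anti-monomethyl H3K9 antibody quantified product after a 2 h room-temperature reaction containing 500 nM biotinylated H3K9 peptide, 20 µM SAM and 20 nM enzyme, which had been preincubated 15 min with compound.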
12-LOX inh – blocks human arachidonate 12S-lipoxygenase | Potency, µM (doses to about 108 µM), inactives show at the top dose activity change, negative = inhibition, usual class: inhibitors | purified 12hLO, xylenol orange hydroperoxide absorbance | P18054 | 580,000 compounds, 1.1% hits; note: % is set by controls: 0 for no effect and ±100 for the full control effect
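Purified human 12hLO at 150 nM in 25 mM Hepes, 0.01% Triton X-100, pH 7.0, preincubated 15 min at room temperature with compound. Reaction started with 40 uM arachidonic acid, 30 min at room temperature. Hydroperoxide measured by Fe-xylenol orange, 573/405 nm absorbance ratio.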
VDR inh – vitamin D3 receptor (human) inhibition | P11473 | 400,000 compounds, 0.93% hits | Potency, µM, for inactives: max response, negative = inhibition, usual class: inhibitors | VDR-SRC2-3 peptide fluorescence polarization, 2 h; note: % is set by controls: 0 for no effect and ±100 for the full control effect
Target sequence (P11473 whole entry, looked up): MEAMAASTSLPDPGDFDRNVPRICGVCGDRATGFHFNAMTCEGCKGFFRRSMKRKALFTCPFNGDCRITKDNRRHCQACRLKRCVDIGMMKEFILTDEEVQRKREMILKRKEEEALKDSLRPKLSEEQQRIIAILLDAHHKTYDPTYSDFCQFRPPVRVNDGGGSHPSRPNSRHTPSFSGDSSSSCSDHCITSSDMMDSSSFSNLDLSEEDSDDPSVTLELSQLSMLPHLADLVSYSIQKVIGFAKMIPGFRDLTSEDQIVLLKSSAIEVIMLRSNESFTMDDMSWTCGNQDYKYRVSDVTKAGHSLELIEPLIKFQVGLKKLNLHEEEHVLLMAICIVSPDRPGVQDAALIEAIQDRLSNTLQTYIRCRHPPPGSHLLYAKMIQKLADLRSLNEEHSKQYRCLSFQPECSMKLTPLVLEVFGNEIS
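The screen uses fluorescence polarization to detect compounds that interfere with recruitment of the SRC2-3 coactivator peptide to VDR; plates are read after 2 h at room temperature.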
Sfp PPTase inh – inhibitors of Bacillus subtilis Sfp phosphopantetheinyl transferase. 310,000 compounds, 3.5% hits. Q9F4F7. AID 1490. Potency, µM, for the others: largest response in the series, negative = inhibition, most hits filed as inhibitors. Biochemical Sfp PPTase activity, qHTS;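 note: the enzyme is Sfp with the accession as filed and its product quenches rhodamine fluorescence; 0% = enzyme reaction without inhibitor and -100% = no enzyme wells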
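Sfp 15 nM + cpd, 15 min RT; start w/ rhodamine-CoA 5 uM, BHQ-2-YbbR 12.5 uM (final); 50 mM Hepes pH 7.6, 10 mM MgCl2, 0.01% NP-40, 0.01% BSA; read 525/598 nm at 0 and 30 min.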
GRP78 ERSR act – induces the endoplasmic reticulum stress response in human glioma cells. U87-MG GRP78 promoter luciferase reporter, 16 h. Potency, µM, inactives show at the highest dose activation, usual class: activators. 420,000 compounds, 0.02% hits; note: series mostly up to about 76 µM; % of control where 0% means no effect; nearly all actives have a fitted effect of over 35% in size
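ERSR induction read as luciferase luminescence (Bright-Glo, 10 min at room temperature) in stably transfected human U87-MG glioma cells exposed to compounds for 16 h, using GRP78 as sensor.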
* = called active by the depositor; ? = inconclusive; · = not tested or not shown; ! = not confirmed by another sample; [ ] = another dose, or the depositor's remark. Calls come from the whole dose curve; as a rule, active = well fitted curve in the direction sought with a large enough effect; inconclusive = small, poorly fitted or top-dose-only effect, or another doubt; inactive = no such curve, though single readings can be large; an effect the other way counts as inactive or inconclusive. Potency is the fitted concentration of half-maximal effect.

SMILES	G9a block	12-LOX inh	VDR inh	Sfp PPTase inh	GRP78 ERSR act
COc1ccc(-c2n[nH]c(=S)n2-c2ccc3c(c2)OCCO3)cc1	1.8µM*	?	-20%	?	-3%
CN(C)c1ccc(-c2nc3cnccn3c2Nc2ccc3c(c2)OCCO3)cc1	?	-3%	13%	-16%	3%
O=C(CNC(=O)c1ccncc1)N/N=C/c1ccc(O)cc1O	0%	-5%	3%	21%	-2%
CC(=O)N1CCC2(CC1)CC(=O)c1ccc(OCC(=O)NC3Cc4ccccc4C3)cc1O2	·	13%	·	·	·
Fc1ccccc1CCNc1ncnc2nc[nH]c12	·	16%	·	·	·
COc1ccc(C(=O)Nc2ccc3c(c2)nc(CN2CCCCCC2)n3C)cc1OC	·	71%	·	·	·
S=c1[nH]nc(-c2cc(-c3ccsc3)n[nH]2)n1-c1cccc2ccccc12	8.9µM*	?	-17%	-15%	0%
O=C(CC1CCCC1)N1CCN(S(=O)(=O)c2ccccc2)CC1	23%[12.7 µM]	12%	-10%	·	-2%
COc1cc(C2Oc3cc(C4Oc5cc(O)cc(O)c5C(=O)C4O)ccc3OC2CO)ccc1O (configuration not stated)	50µM*	?	-1%	-2%	-4%
O=C1NC(=NC2CCCCC2)C2(CCN(Cc3ccc(F)cc3)C2)N1c1cccnc1 (configuration not stated)	·	-1%[6.33 µM]	·	·	·
CCc1ccc(-c2nc(CS(=O)CC(=O)NC3CC3)c(C)o2)cc1 (configuration not stated)	?	-28%	-16%	-3%	2%
CC(=O)CC(=O)Nc1ccccc1C#N	·	-16%	·	·	·
NS(=O)(=O)c1ccc(CCNCC(=O)NC2CC2)cc1	50µM*	0%	16%	-1%	-6%
C/C(=N/Nc1ccc(C(=O)O)cc1)c1ccc(O)c(O)c1O	3.5µM*	1%	5%	40µM*	-6%
CC1CCC(C#N)(N(C)C(=O)CN(C)CC(=O)Nc2cccc(F)c2)CC1 (configuration not stated)	·	9%	·	·	·
COc1ccc(CCNC(=O)CNCC2CCCO2)cc1OC (configuration not stated)	8.9µM*	?	3%	63µM*	-2%
COc1ccc(C(C)=O)cc1COc1ccc2ccc(=O)oc2c1	·	-103%	·	·	·
Cc1ccc(C(=O)N2CCC(n3cc(-c4nc(C5CC5)no4)nn3)C2)s1 (configuration not stated)	·	-5%	·	·	·
Cc1ccc(-c2nc(CN3CCN(C(=O)C4CCCO4)CC3)co2)cc1 (configuration not stated)	·	23%	·	·	·
CC(=O)c1ccc2c(c1)Nc1ccccc1S2	2.8µM*	0%	-4%	6%	1%
COc1cccc(C2=NOC(C(=O)Nc3ccc4c(c3)OCO4)C2)c1 (configuration not stated)	?	-1%	-2%	9%	-1%
CCOC(=O)N1CCc2c(sc(NCc3ccc(N(C)C)cc3)c2C(=O)Nc2ccc(OC)cc2)C1	2.8µM*	?	-18%	·	-8%
O=C(O)c1cccnc1C(=O)N1CCc2c([nH]c3ccccc23)C1C(F)(F)F (configuration not stated)	56µM*	0%	3%	-17%	-4%
S=c1[nH]ncn1-c1ccccn1	?	?	18%	22µM*	-5%
Cc1ccc(C(=O)NCCSc2c(C)[nH]c3ccccc23)cc1[N+](=O)[O-]	50µM*	?	-14%	-11%	-3%
SMILES	G9a block	12-LOX inh	VDR inh	Sfp PPTase inh	GRP78 ERSR act
O=C(c1nn2c(C(F)(F)F)cc(-c3ccco3)nc2c1Br)N1CCCc2ccccc21	18µM*	?	5%	-19%	-3%
S=C1CSc2ccccc2N1	?	?	-5%	-88%	1%
COc1ccc(NC(=O)CSc2nncn3c2cc2oc(C)cc23)c(OC)c1	·	-24%	·	·	·
O=S(=O)(NCCNC/C=C/c1ccc(Br)cc1)c1cccc2cnccc12	50µM*!	2%	5%	-6%	-10%
O=C(N/N=C\c1ccc(-c2ccccc2[N+](=O)[O-])o1)C1COc2ccccc2O1 (configuration not stated)	28µM*	5%	-10%	2%	-2%
Cc1cn2nc(-c3nc(C4CCCN(C(=O)c5ccc(C)c(F)c5)C4)no3)cc2c(=O)[nH]1 (configuration not stated)	·	53%	·	·	·
CCOC(=O)c1c(C)n(-c2ccccc2)c2ccc(OC(=O)c3cccc(Cl)c3)cc12	-27%[59 µM]	0%	-15%	·	-1%
CCOc1ccccc1NC(=O)CSC1=NN2CCCC(=O)N=C2S1	40µM*	6%	9%	22%	-3%
CCN(C(=O)COC(=O)CSc1ccc([N+](=O)[O-])cc1)C1CCS(=O)(=O)C1 (configuration not stated)	18%	12%	?	14%	-4%
Cc1ccccc1C(=O)Nc1sc2c(c1C(=O)O)CCC2	50µM*	0%	14%	12%	0%
CCCC(=O)N(c1ccc2oc(C)c(C(C)=O)c2c1)S(=O)(=O)c1ccc(C)c([N+](=O)[O-])c1	-7%[59 µM]	-10%	-17%	-8%	-4%
Cc1cc2n(n1)C(c1ccccc1)CC(c1ccc(Br)cc1)=N2 (configuration not stated)	40µM*	·	-5%	-2%	7%
O=C(CSc1ncccn1)c1ccc2c(c1)OCCO2	·	-1%	·	·	·
CC(C)(C)c1ccc(CS(=O)Cc2ccc(Cl)cc2)cc1 (configuration not stated)	·	-21%	·	·	·
CC(=O)c1ccc(NC(=O)/C(=C\c2ccco2)NC(=O)c2ccco2)cc1	50µM*	-25%	13%	-9%	-4%
CCc1ccc(-c2nc(CS(=O)CC(=O)NC3CCCCCC3)c(C)o2)cc1 (configuration not stated)	·	-23%	11%	50µM*	-4%
Cc1cc(C)cc(NC(=O)Nc2cccs2)c1	?	?	-15%	·	·
COc1ccccc1OCC(=O)Nc1cc(S(=O)(=O)N2CCCCC2)ccc1N1CCCCC1	8.9µM*	?	-6%	-15%	-5%
Cc1cc(C)nc(/N=C2\NC(=O)CC(C(=O)O)N2c2ccc(C)c(C)c2)n1 (configuration not stated)	-38%	-10%	50µM*	5%	-1%
NS(=O)(=O)c1ccc(NC(=O)C2Cc3ccccc3CN2C(=O)c2ccco2)cc1 (configuration not stated)	50µM*	-27%	-10%	-22%	1%
CCCC(=O)Nc1ccccc1NC(=O)c1cc(OC)c(OC)c(OC)c1	89µM*	8%	3%	3%	-6%
Cc1ccc(CSCC(=O)Nc2cc(S(=O)(=O)N3CCOCC3)ccc2OC(C)C)cc1	50µM*	?	-1%	·	-1%
CCCC(=O)Nc1ccc(C(N)=O)cc1	-12%	13%	15%	-1%	-5%
CCOC(=O)C(=Cc1ccc(Br)cc1)C(=O)OCC	-4%[12.7 µM]	2%	10µM*	?	-15%
COc1cc(C(C)=O)ccc1OCC(O)CNCC1(N2CCCCC2)CCCCC1 (configuration not stated)	28µM*	-25%	2%	?	6%
CCSC1=N/C(=C\c2ccccc2OC)C(=O)S1	·	-28%	·	·	·
O=C(NC(=S)Nc1ccc(N2CCOCC2)c(Cl)c1)c1cncc(Br)c1	-10%[59 µM]	?	-8%	?	-4%
O=C(NCc1ccc(-c2nc3ccccc3s2)o1)c1ccccc1Br	·	-21%	·	·	·
COc1ccc(Cn2c(=O)c3sccc3n(CC(=O)NCc3ccccc3)c2=O)cc1	·	22%	·	·	·

Source: PubChem (National Center for Advancing Translational Sciences (NCATS))
